Assay results as given in article PMC4336329 (PLoS ONE, 2015).
Hit rate of the full screen: of about 310,000 compounds, about 2,200 (0.71%) showed an effect of 50% or more. The effect is printed as a negative number. This excerpt belongs to a sample that is enriched for strong results.

These compounds were tested against human ether-à-go-go-related gene (hERG) potassium channel (human, UniProt Q12809) (assay: primary screen, population patch clamp on CHO cells stably expressing hERG; higher = less effect of the substance).
Sequence of human ether-à-go-go-related gene (hERG) potassium channel (Q12809 whole entry, looked up): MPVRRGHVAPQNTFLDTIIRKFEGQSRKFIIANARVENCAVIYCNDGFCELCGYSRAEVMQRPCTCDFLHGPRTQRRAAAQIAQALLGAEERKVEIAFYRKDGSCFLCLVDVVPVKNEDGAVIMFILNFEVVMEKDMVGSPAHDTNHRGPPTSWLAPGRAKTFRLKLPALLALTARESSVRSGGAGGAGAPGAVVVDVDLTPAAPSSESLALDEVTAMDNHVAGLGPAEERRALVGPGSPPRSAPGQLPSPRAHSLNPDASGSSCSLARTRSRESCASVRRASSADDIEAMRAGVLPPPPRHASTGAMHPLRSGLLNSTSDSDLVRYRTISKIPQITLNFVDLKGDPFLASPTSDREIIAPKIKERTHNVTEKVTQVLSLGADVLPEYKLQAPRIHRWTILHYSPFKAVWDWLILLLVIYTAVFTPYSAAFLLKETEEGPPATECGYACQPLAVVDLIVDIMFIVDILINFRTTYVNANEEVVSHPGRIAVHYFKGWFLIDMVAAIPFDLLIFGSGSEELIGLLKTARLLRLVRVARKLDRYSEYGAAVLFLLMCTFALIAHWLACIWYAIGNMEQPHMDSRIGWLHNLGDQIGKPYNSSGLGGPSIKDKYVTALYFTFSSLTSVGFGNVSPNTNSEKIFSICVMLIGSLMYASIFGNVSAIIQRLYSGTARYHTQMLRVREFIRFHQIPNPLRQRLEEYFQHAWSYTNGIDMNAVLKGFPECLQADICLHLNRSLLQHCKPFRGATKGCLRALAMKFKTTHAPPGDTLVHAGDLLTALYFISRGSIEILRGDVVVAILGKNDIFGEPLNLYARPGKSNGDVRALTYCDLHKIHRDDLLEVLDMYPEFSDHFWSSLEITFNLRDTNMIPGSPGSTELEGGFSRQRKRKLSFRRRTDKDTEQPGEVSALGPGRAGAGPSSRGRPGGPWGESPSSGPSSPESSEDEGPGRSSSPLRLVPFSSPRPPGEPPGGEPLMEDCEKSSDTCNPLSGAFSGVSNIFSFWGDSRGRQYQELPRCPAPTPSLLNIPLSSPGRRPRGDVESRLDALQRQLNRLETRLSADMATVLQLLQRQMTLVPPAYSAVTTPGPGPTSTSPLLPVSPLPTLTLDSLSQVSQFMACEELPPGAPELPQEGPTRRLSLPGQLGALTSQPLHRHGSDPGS

| Compound | hERG current change (%, negative = inhibition) at 1uM [%] |
| --- | --- |
| OCC1(CCc2ccccc2)CCCN(CCCc2ccccc2)C1 (stereo not shown) | -57.6 |
| Cc1cccn2c(=O)c3cc(C(=O)NC4CCCC4)c(=N)n(C4CCCC4)c3nc12 | -87 |
| Cc1ccc2nc(C)c3c(c2c1)N(c1ccc(F)cc1)CC3 | -94.5 |
| COc1ccccc1-n1c(SC(C)C(=O)NCC2CCCO2)nc2cc(Cl)ccc2c1=O (stereo not shown) | 12.1 |
| N=c1c2c(-c3ccccc3)c(-c3ccccc3)n(Cc3ccccc3)c2ncn1CCCn1ccnc1 | -32 |
| CC(=O)c1ccc(NC(=O)CSc2n[nH]c(-c3cccnc3)n2)cc1 | 14.1 |
| c1ccc(Cn2c(CNc3nc4ccccc4n3CCN3CCOCC3)nc3ccccc32)cc1 | -54.4 |
| CCc1ccc2[nH]c(=O)c(CN(CCN(CC)CC)C(=O)NC3CCCCC3)cc2c1 | -51.5 |
| Cc1cc(C)n(-c2nc(Nc3ccccc3)nc(-n3nc(C)cc3C)n2)n1 | 12.1 |
| COc1ccc(OCCCC(=O)Nc2nc(C)c(C(C)=O)s2)cc1 | 10.2 |
| CCN(CCNC(=O)CCCn1nc(C)n2c(cc3sccc32)c1=O)c1ccccc1 | -1.14 |
| COc1ccc(C(=O)NC2CCCCCCC2)cc1OC | 9.08 |
| Cn1c(SCc2ccc(C#N)cc2)nnc1-c1ccncc1 | 6.61 |
| COc1ccc(Cl)cc1CSc1n[nH]c(C)n1 | 16.6 |
| Cc1nnc(NC(=O)c2c(F)c(F)c(F)c(F)c2F)s1 | 15.5 |
| COc1ccccc1C1c2ccc3ccccc3c2Oc2ncn(CCN(C)C)c(=N)c21 (stereo not shown) | -7 |
| CCCCNC(=O)C1CCN(C/C(C)=C/c2ccccc2)CC1.O=C(O)C(=O)O | -33.9 |
| CCCC(=O)Nc1c(-c2cccs2)c(=O)c2ccccc2n1C | 5.25 |
| CCCCOP(=O)(OCCCC)C(O)c1ccc(N(C)C)cc1 (stereo not shown) | 12.5 |
| Cc1nnsc1C(=O)Nc1ccc(S(=O)(=O)N2CCCC(C)C2)cc1 (stereo not shown) | 15.2 |
| O=C1C=C(O)C(n2cncn2)C(c2ccc(F)cc2)C1 (stereo not shown) | -9.66 |
| COc1cccc(CN2CCN(CCCc3ccccc3)C(CCO)C2)c1O (stereo not shown) | -41.8 |
| Cc1ccc(C)c(-n2c(C)nc3ccccc3c2=O)c1 | 13.2 |

| Compound | hERG current change (%, negative = inhibition) at 1uM [%] |
| --- | --- |
| COc1ccc(C(=O)N2CCN(Cc3ccc4c(c3)OCO4)CC2)cc1[N+](=O)[O-] | -6.08 |
| CCOc1cc(NC(=S)NCCCN2CCOCC2)c(OCC)cc1NC(=O)c1ccccc1 | 16.1 |
| CC1(c2ccc([N+](=O)[O-])cc2)NC(=O)N(CC(=O)Nc2ccc(N3CCCCC3)cc2)C1=O (stereo not shown) | 14.8 |
| Cc1cc(N2CCN(c3ccccc3)CC2)n2cc(-c3ccccc3)nc2n1 | -16.4 |
| O=C(O)C1CCCN1C(=O)NC1CCCCC1 (stereo not shown) | 17.1 |
| COc1ccc2c(C=O)c[nH]c2c1 | 6.81 |
| COc1ccccc1N1CCN(CCN(C(=O)C2CCCCC2)c2ccccn2)CC1.O=C(O)/C=C\C(=O)O | 4.2 |
| CCn1cc(C(=O)NCCCN2CC(C)CC(C)C2)c(=O)c2cc(S(=O)(=O)N(C)C)ccc21 (stereo not shown) | -17.3 |
| Cl.OC(COCc1ccc(Cl)cc1)CN1CCc2ccccc2C1 (stereo not shown) | -27.3 |
| CCCN(CC1CC1)C(=O)CSc1nnc(-c2cc(-c3cccs3)nc3ccccc23)o1 | 6.71 |
| Cc1cc(C(=O)Nc2ccc(C(=O)O)cc2)c(-c2ccccc2)o1 | -3.53 |
| N=c1c2c(-c3ccccc3)c(-c3ccccc3)n(Cc3ccco3)c2ncn1CCCN1CCOCC1 | -91.3 |
| CC(C)(C)c1nc2ccccc2[nH]1 | 10.8 |
| COc1cccc(C(c2sc3nc(C)nn3c2O)N2CCN(c3ccccc3F)CC2)c1 (stereo not shown) | 10 |
| CCOC(=O)c1oc2ccccc2c1CN1CCOCC1.Cl | -5.9 |
| CN(C)CCNc1oc(COc2cccc(Cl)c2)nc1C#N | -4.66 |
| O=C(CN1CCN(CC(=O)Nc2ccccc2Cl)CC1)Nc1ccc(F)c(F)c1 | -74 |
| Cc1cc(N2CCN(C(c3ccccc3)c3ccccc3)CC2)n2ncnc2n1 | 8.18 |
| CC(=O)N/C(=N/c1nc(C)cc(C)n1)Nc1ccc(C)cc1C | 4.11 |
| CCCCOc1ccc(C(=O)NCC(=O)N2CC=C(c3ccccc3)CC2)cc1 | 10.7 |
| O=C(c1nc2ccccn2c1CN1CCN(c2ccccc2O)CC1)N1CCCC1 | 26 |
| CCCN1CCN(C(=O)c2oc3ccccc3c2NC(=O)COc2ccc(OC)cc2)CC1 | -46.3 |
| CCCCCC(=O)N1CCN(CCN=CC2=C(O)CC(c3ccc(OC)c(OC)c3)CC2=O)CC1 (stereo not shown) | -56.5 |

| Compound | hERG current change (%, negative = inhibition) at 1uM [%] |
| --- | --- |
| Cl.Cn1c2c(c3ccccc31)CCN1CCC[C@]21c1ccccc1 | 12.1 |
| CCN1CCS/C1=C/C=C/C1=[N+](CC)CCS1.[I-] | 3.64 |
| Cc1ccc(S(=O)(=O)N2CCC(C(=O)Nc3ncccc3O)CC2)cc1 | -13.8 |
| CCOC(=O)C1CCN(c2c(NCCCN3CCN(Cc4ccccc4)CC3)c(=O)c2=O)CC1 | 14.3 |
| CCN(CC)CCSc1nnc2c3cc(F)ccc3n(Cc3ccccc3)c2n1 | -53.8 |
| Cc1[nH]c2ccc(C(=O)N3CCN(Cc4ccccc4)CC3)cc2c1C | 0.829 |
| COc1ccc(CN2CCN(Cc3ccccc3)CC2)c(OC)c1 | -43.8 |
| Cc1cc(N2C(=O)C(O)=C(C(=O)c3cc4ccccc4o3)C2c2ccc(Cl)cc2)no1 (stereo not shown) | 1.55 |
| CCCCn1nnc(NC(=O)c2ccc(-c3ccccc3)cc2)n1 | 13.7 |
| O=c1ccc2cc3c([nH]c4ccc(Br)cc43)oc-2c1O | 4.16 |
| O=C(CCCC(=O)OCC(=O)c1ccc(F)cc1)Nc1cc(C(F)(F)F)ccc1Cl | 12 |
| CC1CCCCC1NC(=O)COC(=O)c1ccc(N(C)C)cc1 (stereo not shown) | 9.14 |
| COc1ccc2c(c1OC)CN(C)CCc1cc3c(cc1C(=O)C2)OCO3 | -84 |
| Cc1c(CC(=O)N[C@@H](C)C(=O)O)c(=O)oc2cc3occ(-c4ccccc4)c3cc12 | 18.2 |
| O=C1c2ccccc2C(=O)c2c1cccc2N1CCCC1 | 8.54 |
| CCOc1ccc(CN2CCN(Cc3[nH]c4ccc(OC)cc4c3C)CC2CCO)cc1 (stereo not shown) | -76.9 |
| Cc1ccc(C#CC[N+]2(CC#Cc3ccc(C)cc3)CCCCC2)cc1.[Br-] | -51.8 |
| CN(C)S(=O)(=O)N1CCN(c2ccc(Cl)cc2)CC1 | 5.65 |
| COC(=O)CN1C(=O)Nc2ccc(Br)cc2C1c1ccccc1Cl (stereo not shown) | -8.8 |
| COCc1ccc(C(=O)N(C)CC2CCCN(CCc3ccc(OC)cc3)C2)o1 (stereo not shown) | -38.5 |
| O=[N+]([O-])c1ccc(C(O)CN2CCOCC2)cc1 (stereo not shown) | 18.6 |
| O=C(N/C(=C\c1ccc([N+](=O)[O-])cc1)C(=O)N1CCOCC1)c1ccco1 | -57.1 |
| Cc1ccc(C(=O)N/C(=C/c2ccco2)C(=O)N2CCOCC2)cc1 | 8.19 |

| Compound | hERG current change (%, negative = inhibition) at 1uM [%] |
| --- | --- |
| CCOc1ccc(OCC(=O)Nc2ccc(OC)cc2[N+](=O)[O-])cc1 | 8.89 |
| C/C(CC(=O)Nc1ccc(N(C)C)cc1)=N\NC(=O)c1ccc(C(C)(C)C)cc1 | 15.5 |
| CCn1c(/C=C/Nc2ccccc2)[n+](CC)c2cc(Cl)c(Cl)cc21.[I-] | -87.2 |
| Cc1cc(C(C)(C)C)ccc1OCCN(C)C | -15.1 |
| CCOC(=O)C1CCCN(Cc2nc(N)nc(Nc3ccccc3)n2)C1 (stereo not shown) | -18.6 |
| COc1ccc(S(=O)(=O)Nc2ccc(NC(C)=O)cc2)cc1Cl | 10.3 |
| CC(=O)NC(=S)NNC(=O)CCc1ccccc1 | 6.91 |
| Cc1ccc2c(CN3CC(C)CC(C)C3)cc(=O)oc2c1C (stereo not shown) | 9.29 |
| COc1ccc(OC)c(-n2c(CNC3CCN(Cc4ccccc4)CC3)nc3ccccc3c2=O)c1 | -69.9 |
| COc1ccc(CCNC(C)CCc2ccc(OC)cc2)cc1 (stereo not shown) | -2.61 |
| Cc1nonc1CC(=O)N1CCCC(C(=O)c2cccc(C(F)(F)F)c2)C1 (stereo not shown) | -20.6 |
| O=C(CC1Sc2ccccc2NC1=O)NNC(=O)Nc1ccc(Cl)cc1 (stereo not shown) | 9.26 |
| Nc1c2c(nc3ccn(Cc4ccccc4)c(=O)c13)CCC2 | -59 |
| CC(=O)c1ccc2c(c1)OCCOCCOCCOCCOCCO2 | -11.8 |
| CCOC(=O)C1(Cc2ccccc2)CCN(Cc2nccn2CC)CC1 | 8.81 |
| C#CCOCCOCCOCCNc1nc(N2CCOCC2)nc(N2CCN(C(=O)Cn3cc(CCC[NH+]=C(N)N)nn3)CC2)n1.[Cl-] | 17.5 |
| COC(=O)C(CC(C)C)NC(=O)c1ccc([N+](=O)[O-])cc1 (stereo not shown) | 0.193 |
| CCCC(=O)N1CCN(c2ccc(NC(=O)c3ccc(N4CCCC4)c([N+](=O)[O-])c3)cc2Cl)CC1 | -8.46 |
| COC(=O)[C@H](C)NC(=O)Nc1ccc(C)c(C)c1 | 15.2 |
| Cl.N=c1n(CCN2CCOCC2)c2ccccc2n1CC(O)COc1ccccc1 (stereo not shown) | -3.77 |
| COc1cccc(CN2CC(C(=O)NCCCCc3ccccn3)CCC2=O)c1 (stereo not shown) | 7.17 |
| CCC1CCCCN1CCCCOc1cccc(Cl)c1.O=C(O)C(=O)O (stereo not shown) | -55.6 |
